The other results are listed elsewhere or left out. No count for the full screen is at hand.
Molecular target: furin, P09958
Experiment: furin cleavage Z-score vs untreated control; higher = more cleavage, active = 3.5 or more, inactive = 1 or less, 8 variable residues between constant flanks
Procedure, shortened: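 The cleavage Z-score was derived for purified furin acting on 8-mer peptides held on magnetic beads and fused to a cDNA oligonucleotide. Digests lasted 7.5, 15 or 30 min at 1:10 enzyme:substrate in 50 mM HEPES pH 7.5 with CaCl2 and NaCl. Sequencing counts of released DNA, log-transformed against furin-free reactions, were lowess-adjusted and scaled by median absolute deviation.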

Sequence of furin, P09958 (P09958 whole entry): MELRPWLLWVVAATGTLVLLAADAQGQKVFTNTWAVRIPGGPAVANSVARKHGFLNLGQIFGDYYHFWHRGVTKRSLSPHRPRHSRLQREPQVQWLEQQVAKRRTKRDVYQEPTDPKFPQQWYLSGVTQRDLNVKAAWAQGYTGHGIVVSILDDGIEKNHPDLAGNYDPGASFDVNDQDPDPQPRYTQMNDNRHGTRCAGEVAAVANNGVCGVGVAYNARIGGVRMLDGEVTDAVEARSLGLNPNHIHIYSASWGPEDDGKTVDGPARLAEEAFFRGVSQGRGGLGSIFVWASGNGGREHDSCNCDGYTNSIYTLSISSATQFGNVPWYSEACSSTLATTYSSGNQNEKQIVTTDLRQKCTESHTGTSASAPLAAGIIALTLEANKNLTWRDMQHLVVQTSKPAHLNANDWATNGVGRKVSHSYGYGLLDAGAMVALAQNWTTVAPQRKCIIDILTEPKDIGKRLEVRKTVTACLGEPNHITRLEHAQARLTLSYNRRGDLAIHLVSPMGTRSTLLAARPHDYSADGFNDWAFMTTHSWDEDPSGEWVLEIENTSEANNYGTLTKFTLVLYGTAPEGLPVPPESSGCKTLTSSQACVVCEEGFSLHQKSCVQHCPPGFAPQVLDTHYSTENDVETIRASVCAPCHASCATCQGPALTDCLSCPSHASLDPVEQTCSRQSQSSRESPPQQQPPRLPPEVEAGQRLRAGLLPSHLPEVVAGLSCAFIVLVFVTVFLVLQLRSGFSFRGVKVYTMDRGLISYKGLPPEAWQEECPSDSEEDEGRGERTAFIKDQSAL

| Sequence | furin cleavage Z-score (7.5 min) | furin cleavage Z-score (15 min) | furin cleavage Z-score (30 min) |
| --- | --- | --- | --- |
| CAVVCCSHSYAGNASASA [HC2055] | 1.14 | -0.432 (inactive) | 0.703 (inactive) |
| CAGEECSQHLAGNASASA [HC1676] | 0.0385 (inactive) | 1.42 | -0.903 (inactive) |
| CARRRRDLGSAGNASASA [FS-2517] | 10.6 (active) | 10 (active) | 9.26 (active) |
| CANEITLTHPAGNASASA [HC977] | -0.433 (inactive) | 0.337 (inactive) | 0.088 (inactive) |
| CAVNSWLGNIAGNASASA [HC1573] | 1.52 | 0.0684 (inactive) | -1.01 (inactive) |
| CARPPLGNWFAGNASASA [HC432] | 1.77 | 0.979 (inactive) | -0.0677 (inactive) |
| CARKERRKHKAGNASASA [FS-2959] | -0.0944 (inactive) | -0.106 (inactive) | 0.503 (inactive) |
| CAAKERLKRKAGNASASA [FS-213] | 9.07 (active) | 9.78 (active) | 9.62 (active) |
| CAQWARYARWAGNASASA [FS-484] | -0.0806 (inactive) | 1.37 | 2.8 |
| CAKRKRWTGQAGNASASA [FS-2478] | 1 | 4.62 (active) | 4.37 (active) |
| CALSKRKKRKAGNASASA [FS-827] | 8.35 (active) | 9.52 (active) | 8.96 (active) |
| CADPKRTIGQAGNASASA [FS-1982] | 0.168 (inactive) | -0.891 (inactive) | -1.67 (inactive) |
| CANKKRKARWAGNASASA [FS-1238] | 6.93 (active) | 7.47 (active) | 9.18 (active) |
| CAWEKRSRGQAGNASASA [FS-2625] | -0.652 (inactive) | -0.795 (inactive) | -0.906 (inactive) |
| CANKKRGGTAAGNASASA [WN4] | -1.48 (inactive) | -0.337 (inactive) | -0.0754 (inactive) |
| CATTCCSGSWAGNASASA [HC1880] | -0.863 (inactive) | -1.92 (inactive) | -0.734 (inactive) |
| CAQVPCHRPSAGNASASA [HC2322] | 0.276 (inactive) | 1.25 | 1.48 |
| CAKKKRVVPKAGNASASA [FS-2122] | -1.74 (inactive) | -0.376 (inactive) | -0.937 (inactive) |
| CAKKKRKKRKAGNASASA [FS-673] | 4.92 (active) | 5.01 (active) | 5.6 (active) |
| CAKKKRRKRKAGNASASA [FS-1218] | 5.44 (active) | 7 (active) | 6.09 (active) |
| CAKKKRAACKAGNASASA [FS-2541] | 0.497 (inactive) | -0.617 (inactive) | 1.88 |
| CAGRSHSKRKAGNASASA [FS-245] | 1.44 | 0.295 (inactive) | 1.58 |
| CAKKKRKFSKAGNASASA [FS-2866] | -0.0204 (inactive) | -0.905 (inactive) | -0.0235 (inactive) |
| CAKNMRRKRKAGNASASA [FS-1222] | 9.63 (active) | 9.29 (active) | 7.84 (active) |

| Sequence | furin cleavage Z-score (7.5 min) | furin cleavage Z-score (15 min) | furin cleavage Z-score (30 min) |
| --- | --- | --- | --- |
| CAKRKRSKRKAGNASASA [FS-1223] | 10.8 (active) | 10.5 (active) | 8.25 (active) |
| CALGALTGTYAGNASASA [HC631] | -0.145 (inactive) | 0.814 (inactive) | 0.51 (inactive) |
| CAVFPDLGVRAGNASASA [HC1451] | -2.35 (inactive) | -0.19 (inactive) | 0.302 (inactive) |
| CARQMRSASIAGNASASA [FS-2400] | 0.584 (inactive) | 2.25 | 4.94 (active) |
| CARQMRSVDVAGNASASA [FS-3039] | 2.09 | 3.9 (active) | 5.69 (active) |
| CARERRWQDVAGNASASA [FS-1698] | -0.457 (inactive) | 0.122 (inactive) | 1.79 |
| CARVTRSLDVAGNASASA [FS-3127] | 5.89 (active) | 8.68 (active) | 7.6 (active) |
| CARKWRSWKVAGNASASA [FS-2274] | 1.07 | 1.35 | 0.0619 (inactive) |
| CARRKKILDVAGNASASA [FS-3049] | 0.884 (inactive) | 0.207 (inactive) | -1.99 (inactive) |
| CARQNRSRSIAGNASASA [FS-2362] | -0.846 (inactive) | 0.141 (inactive) | -0.0686 (inactive) |
| CAEKMALYDVAGNASASA [HC1456] | 0.218 (inactive) | -0.51 (inactive) | 0.171 (inactive) |
| CAVVCCSMSIAGNASASA [HC2084] | -0.331 (inactive) | -1.27 (inactive) | 0.12 (inactive) |
| CAGGDIYHSVAGNASASA [HC1649] | -1.03 (inactive) | -0.366 (inactive) | -0.802 (inactive) |
| CASSPCSAHLAGNASASA [HC2497] | 0.244 (inactive) | 0.911 (inactive) | 0.262 (inactive) |
| CAAVLTSMLTAGNASASA [HC1245] | -1.15 (inactive) | 1.56 | 0.027 (inactive) |
| CANWQRARRFAGNASASA [FS-912] | 3.9 (active) | 4.91 (active) | 5.21 (active) |
| CAVSRRSRGIAGNASASA [FS-2857] | 1.63 | 3.08 | 4.54 (active) |
| CAAAARARRFAGNASASA [FS-1108] | 2.41 | 5.92 (active) | 6.24 (active) |
| CAVSRRARRFAGNASASA [FS-1436] | 10.2 (active) | 11.6 (active) | 10.4 (active) |
| CAAAAAAAAAAGNASASA [NE2] | 2.09 | 0.496 (inactive) | 2.15 |
| CARSNRQLGIAGNASASA [FS-2185] | 0.465 (inactive) | -0.691 (inactive) | 0.216 (inactive) |
| CANFHKARRFAGNASASA [FS-1143] | -0.34 (inactive) | -0.616 (inactive) | -0.0235 (inactive) |
| CANWQKLETFAGNASASA [HC1037] | 0.812 (inactive) | -1.06 (inactive) | 0.807 (inactive) |
| CAVSKRHVRIAGNASASA [FS-2114] | -0.647 (inactive) | 1.47 | 2.71 |

Source: the supplement of paper PMC3545927
